Results from PubChem BioAssay (NCI).
The panel holds about 83,000 compounds, 20% with a hit somewhere; the sample as a whole holds those more often.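 96-well plates, one dose, 48 hours. Percent growth reported; active if below 10.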 Values without a mark were called inactive. Activity calls are given as the source filed them.

system: MDA-MB-468 breast; assay: NCI-60 one-dose screen, 48 h (100 = growth as untreated, 0 = no growth, -100 = all killed); conditions: 10 µM unless noted

Structure (SMILES) | growth
O=C(/C=C/c1ccccc1Cl)Nc1ncc(Cc2cc(Cl)ccc2Cl)s1 | 22.8%
COc1ccc(-c2nn(-c3ccccc3)cc2/C=C/C(=O)c2ccc(NC(=O)CCCCCCC(=O)NO)cc2)cc1 | 92.8%
O=C1/C(=C/c2ccc3c(c2)OCO3)SC(=S)N1CCc1ccc(O)cc1 | 67.8%
COc1ccc(/C=C/c2nc(N3CCOCC3)c3cc(F)c(F)cc3n2)cc1OC | -6.96% (active)
CN(C)c1ccc(/C=N/N=C(\C#N)[S][Sn]([Cl])([c]2ccccc2)[c]2ccccc2)cc1 | -76.8% (active)
CN(C)CSc1nc2ccccc2s1 | 110%
C=C[C@H]1C[C@@H]2C[C@@H]3[C@H]4C/C=C\C(=O)NCCCC5NC(=O)C(=C(O)/C=C/[C@@H]4CC(=O)[C@H]3[C@@H]2[C@H]1C)C5=O (stereo not given in full) | -29.9% (active)
CN(C)CCCNCc1ccc(-c2ccc(F)c(Cl)c2)o1 | -66.3% (active)
CN1CCN(c2ccc(Nc3nc(NCCNC(=O)c4ccc(F)cc4)c4sccc4n3)cc2)CC1 | 48.4%
COC(=O)c1c2c(c(C)[n+]([O-])c1C)C(=O)C=C(NCc1ccc(OC)cc1)C2=O | -61% (active)
Cn1c2nc3ccccc3c-2cc2ccccc21 | 41.3%
[Cl][Ru].c1ccc(-c2cccc(-c3ccccn3)n2)nc1.c1ccc(-c2ccnc3c2ccc2c(-c4ccccc4)ccnc23)cc1 | -21.4% (active)
COc1ccc(-c2cnnc3c(-c4cccc(C(F)(F)F)c4)cnn23)cc1 | 77.6%
CC(=O)CSc1ncnc2nc[nH]c12 | 40.6%
C1CCC([PH+](C2CCCCC2)C2CCCCC2[PH+](C2CCCCC2)C2CCCCC2)CC1.[Au].[CH-]1CCCCC1C1CCCC[N-]1 (stereo not given) | -33.9% (active)
COc1cc(Cc2cc(-c3ccccc3)n[nH]c2=O)cc(OC)c1OC | 29%
Cc1nc2ccccc2c(/C=C/c2ccc(Cl)cc2)c1C(=O)/C=C/c1ccc(C(F)(F)F)cc1 | -65.8% (active)
CCOc1cccc(-c2nc(N)nc(Nc3ccccc3SSc3ccccc3Nc3nc(N)nc(-c4cccc(OCC)c4)n3)n2)c1 | 107%

Structure (SMILES) | growth
COc1ccc(Cn2c(Br)c3c(c2Br)-c2nc(NC(=O)c4ccc(OC)cc4)sc2CC3)cc1 | 83.5%
CC1(C)CC[C@]2(C(=O)NCCNCCN)CC[C@]3(C)C(=CC[C@@H]4[C@@]5(C)CCC(=O)C(C)(C)[C@@H]5CC[C@]43C)[C@@H]2C1 | -67% (active)
COc1cccc(NC(=O)Cn2cc3c(=O)oc4ccccc4c3n2)c1 | 101%
CCN(CC)CCn1c2ccc(O)cc2c2sc3cc(O)ccc3c(=O)c21 | 47.8%
O=C(NNc1nc(Cl)nc(N2CCN(C(c3ccccc3)c3ccccc3)CC2)n1)c1ccccc1 | -47.2% (active)
CCCCCN(CCCCC)CCCNc1c2c(nc3ccc(Cl)cc13)CCCC2 | 8.01% (active)
O=C1Nc2ccc(Cl)cc2/C1=C/c1ccc(OCC(=O)c2ccc(Br)cc2)cc1 | 111%
COc1cc2nc3cc([N+](=O)[O-])ccc3c(NCCNCC(C)O)c2cc1OC (stereo not given) | -45.6% (active)
C/C(=N\O)[C@H]1C[C@]23CC[C@]4(C)[C@H](CC[C@@H]5[C@@]6(C)CC/C(=N/O)C(C)(C)[C@@H]6CC[C@]54C)[C@H]2[C@H](C)C1(C)OC3 | 103%
COc1ccc(-c2c3c(nn2-c2ccc(N)cc2)CCc2cnoc2-3)cc1OC | 92.8%
CNC(=O)c1cc(Oc2ccc(NC(=O)c3[nH]c(SC)nc3-c3ccc(F)cc3)cc2)ccn1 | 70.9%
CC1(C)CC2(C)CC(=O)C1C(C(=O)O)C2C(=O)O (stereo not given) | 114%
O=C(Nc1nc(-c2ccccc2Cl)cs1)c1cc(-c2ccccc2)nc2ccc(Cl)cc12 | 90.9%
COc1ccc(CSc2nnc(SCC(=O)Nc3ccc(Cl)cc3)s2)cc1 | 91.1%
Cc1cccc2c1NC(=O)[C@@]21[C@H](C(=O)c2ccccc2)[C@]2(C(=O)Nc3ccccc32)[C@H]2CCCN21 | 22.2% [100 µM]
Cc1ccc(S(=O)(=O)N/N=C/C2(c3ccccc3)CC2)cc1 | 95.8%
CC(=O)Oc1ccc(/C(=C(\C)c2ccc(Cl)cc2)c2ccc(OCCN3CCCCC3)cc2)cc1 | -25% (active)
